Sampled rows, rich in hits. Any-hit rate of the full collection: about 19%.
BCR signal inh = blocks chronic active B-cell receptor signaling; ABC-DLBCL IkBa-CBG/CBR reporter, luminescence ratio, 4 h; Potency, µM (highest dose often 46.1 µM), for inactives: top-dose activity change, negative = inhibition, most hits filed as inhibitors; 340,000 compounds, 0.05% hits; AID 493014; active = well fitted inhibition curve with a large enough effect in the signal ratio, with a control signal flat, not every such curve was filed as active; inconclusive = small, poorly fitted or top-dose-only effect, or effect the other way, or a change in a side signal; the % refers to the signal ratio;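 also: potency is read from the fitted curve at half-maximal effect; plate controls were basal doxycycline-induced cells for no effect and cells given 10 µM MG132 for full effect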
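Cell line TMD8 (human ABC DLBCL), stably expressing tet-inducible CBG68-IkBa fusion and CBR; IMDM/0.5% FBS; cpd up to 46 uM; dox induction, 4 h, 37C/5% CO2; dual luminescence; green/red ratio; MG132 control.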
DT40 TDP1 no CPT = qHTS for Inhibitors of human tyrosyl-DNA phosphodiesterase 1 (TDP1): qHTS in cells in absence of CPT; 420,000 compounds, 15% hits; DT40 Tdp1-/- hTDP1 cells, no CPT, ATP luminescence, 48 h; Potency, µM (highest dose often 46.2 µM), for inactives: top-dose activity change, negative = growth inhibition, hits mostly inhibitors; AID 686978, 2013; also: potency is read from the fitted curve at half-maximal effect; % is scaled to controls: 0 for no effect and ±100 for the full control effect; nearly all actives have a fitted effect of over 55% in size
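Growth of hTDP1-complemented DT40 Tdp1-knockout cells is measured by ATP luminescence after at least 48 hr compound exposure at 37 °C, with DMSO substituting for the 20 nM CPT used in the parallel screen.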
IL1B secr inh = blocks inflammasome-driven IL-1 beta release. THP-1 LPS/ATP IL-1B secretion, AlphaLISA, 16 h; active compounds read low. activity change, % at 57.5 µM. 360,000 compounds, 4.7% hits; in the data active = activity change below about -50%; inconclusive = mostly about -30% to -49%; also: % is scaled to controls: 0 for no effect and ±100 for the full control effect
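THP-1 cells pretreated 1 hr with compounds (up to 57.5 uM final), then stimulated with LPS (250 ng/mL final) plus ATP (1.25 mM final); secreted IL-1B measured by AlphaLISA after 16 hr, decreased signal indicating inhibition.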
SW480 rereplic = induces DNA re-replication in SW480 colon adenocarcinoma cells; SW480 DNA re-replication, Hoechst DNA content imaging, 48 h; AID 624297; 340,000 compounds, 1.8% hits; Potency, µM (doses to about 46.1 µM), without a hit: at the top dose re-replication activation, usual class: activators; also: potency is read from the fitted curve at half-maximal effect; % of control where 0% means no effect; nearly all actives have a fitted effect of over 55% in size
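Quantitative HTS format with DMSO vehicle controls; 48 hr drug incubation at 37 C, then 40 min Hoechst staining and scanning imager measurement at 405 nm excitation.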
DT40 TDP1 CPT = DT40-hTDP1 cell growth loss with CPT | Potency, µM (titrated, usually from 46.2 µM), for inactives: top-dose activity change, negative = growth inhibition, most hits filed as inhibitors | 420,000 compounds, 12% hits | chicken DT40 Tdp1-/-;hTDP1 cells + 20 nM CPT, ATP luminescence, 48 h; also: potency is read from the fitted curve at half-maximal effect; % is scaled to controls: 0 for no effect and ±100 for the full control effect; nearly all actives have a fitted effect of over 55% in size
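Chicken DT40 Tdp1-/- cells complemented with human TDP1, 400 cells/well, exposed to compounds plus 20 nM camptothecin for at least 48 h at 37 C; viability read as ATP content by CellTiter-Glo luminescence.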
MCF10A rereplic = DNA re-replication induction in MCF 10a cells. MCF 10A DNA re-replication, Hoechst nuclear intensity, 48 h. Potency, µM (series often up to 46.1 µM), without a hit: at the highest dose activity, positive = re-replication, actives largely listed as activators. 350,000 compounds, 2.9% hits. AID 624296; also: potency is read from the fitted curve at half-maximal effect; % of control where 0% means no effect; nearly all actives have a fitted effect of over 50% in size
The depositor's hits bear a star; i = inactive; ? = inconclusive; · = not tested or not shown; [ ] = dose if it differs, or a comment. Unless noted, calls follow the shape of the dose curve; as a rule, active = well fitted curve in the direction sought with a large enough effect; inconclusive = small, poorly fitted or top-dose-only effect, or another doubt; inactive = no such curve, though single readings can be large; an effect the other way counts as inactive or inconclusive.

SMILES | BCR signal inh | DT40 TDP1 no CPT | IL1B secr inh | SW480 rereplic | DT40 TDP1 CPT | MCF10A rereplic
COc1cccc(-c2nc(CC(=O)O)cs2)c1OC | ? | 1.7% | 5.2 | -5.1% | -4.1% | -1.4%
O=C(NCCc1ccco1)C(=O)NCC1OCCCN1S(=O)(=O)c1cc(F)ccc1F (configuration not stated) | ? | 2.9% | -14.5 | 0.0% | 2.0% | -0.2%
COCCCCCCCCCCCC(=O)O | · | -9.9%[4.12 µM] | · | · | -16.2%[4.12 µM] | ·
CC1Cc2ccccc2N1C(=O)COC(=O)c1ccc(Cl)c(S(=O)(=O)N2CCOCC2)c1 (configuration not stated) | -1.3% | -11.8% | -4.9 | 4.5% | ? | 15.4%
COc1ccccc1CNC(=O)c1ccccc1NC(=O)C1=C(C)OCCS1 | -11.5% | ? | ? | 14.8% | 20.6µM* | -1.9%
Cc1ccsc1C(=O)Nc1cccc(-n2cnnn2)c1 | ? | -3.4% | -11.2 | -3.0% | -3.8% | -1.2%
CN(C)CCNC(=O)c1ccc(-c2cnn(C)c2)c2ccoc12 | · | -17.7% | 10.9 | · | 4.3% | ·
CC(C)COc1ccc(CNC(=S)Nc2ccccc2)cc1Cl | -7.7% | 25.9µM* | ? | ? | ? | ?
COc1ccccc1C(=O)NCC(=O)NCc1cc(=O)n(C)c(=O)n1C | 0.1% | -2.2% | 12.5 | 2.5% | 3.5% | -6.4%
Cc1[nH]c2ccc(F)cc2c1CCN(Cc1ccncc1)C(=S)Nc1ccccc1 | ? | -24.7% | -69.5* | 0.9% | -9.0% | 2.9%
COC(=O)C[C@H]1c2cc(C(F)(F)F)ccc2S(=O)(=O)N1Cc1ccccc1OC | · | ? | 4.5 | 4.1% | ? | 0.5%
CCCCn1c(SCC(=O)Nc2cc(C(F)(F)F)cc(C(F)(F)F)c2)nnc1C(CC)N(C)C (configuration not stated) | ? | 20.6µM* | -9.2 | ? | 23.1µM* | ?
CC(C)(C)OC(=O)C[C@@H]1C/C=C\C[C@H](CC(=O)N[C@@H](CO)Cc2ccccc2)C(=O)N[C@H](C(C)(C)C)COC1=O | 4.1% | 18.4µM* | -8.3 | 2.4% | 20.6µM* | 13.9%
O=S(=O)(Nc1ccc(-c2csc(-c3ccccc3)n2)cc1)c1ccc(F)cc1 | ? | ? | -100.9* | 11.5% | ? | 16.4µM*
CC(C)C[C@H]1CNC(=S)N1C[C@H]1CCCN1C[C@H](Cc1ccccc1)N1C[C@H](Cc2ccc(O)cc2)N(CC2CCCCC2)C1=S | · | 23.1µM* | ? | · | 16.4µM* | ·
CCN(CC)c1ccc(/C=N/NC(=O)c2c(Cl)cnn2C)c(O)c1 | ? | 5.8µM* | 68.6 | ? | 3.66µM* | 11.6µM*
O=C1Nc2ccc(I)cc2C1=Cc1cc(Br)c(O)c(Br)c1 | · | 11.2µM* | · | · | 10µM* | ·
CC(C)(C)n1ncc2c(=O)n(CC(=O)NCc3ccco3)cnc21 | -18.9% | ? | 18.8 | 10.3% | ? | ?
CCCCNc1c(-c2ccc(OC)c(SC(C)CC)c2)nc2cnccn12 (configuration not stated) | · | 25.9µM* | -66.5* | ? | ? | ?
OC12CC3C[C@H](C1)C(N1CCOCC1)[C@@H](C3)C2 (some centres not stated) | 2.5% | 0.6% | 12.1 | 8.8% | -7.1% | -4.3%
CN(C)C1CCCCC=CC(=O)NC1 (configuration not stated) | · | 21.4% | 0.0 | · | -2.2% | ·
Clc1cccc(Oc2cnns2)c1Cl | -3.0% | 25.9µM* | 28.4 | 29.0% | ? | 11.0%
CC(C)CC1C(=O)N(Cc2cn(CCC3OCCO3)nn2)CCS(=O)(=O)N1Cc1ccc(-c2cccc(CO)c2)cc1 (configuration not stated) | · | 23.1µM* | -11.0 | · | ? | ·
CN(CC(=O)Nc1cccc(F)c1)C(=O)CCCN1C(=O)c2cccc3cccc(c23)C1=O | 10.0% | ? | -65.1* | 7.7% | ? | 3.6%
CCCC(=O)Nc1cc(C)cn(Cc2c(F)cccc2Cl)c1=O | -1.5% | -7.7% | -10.5 | -6.4%[9.22 µM] | -6.2% | -6.6%
SMILES | BCR signal inh | DT40 TDP1 no CPT | IL1B secr inh | SW480 rereplic | DT40 TDP1 CPT | MCF10A rereplic
COc1cccc(CN2CCNC(=O)C2CC(=O)NCCCC2CCCC2)c1OC (configuration not stated) | -6.3% | -28.1% | -8.2 | -5.0% | -24.4% | -0.7%
COc1ccccc1CN(C)C(=O)c1cc(S(=O)(=O)N2CCCCCC2)ccc1OC | · | ? | -14.9 | · | ? | ·
Cc1cc(C)c(-c2c(O)c3cccnc3n(C)c2=O)c(C)c1 | · | -4.6% | -7.3 | ? | 0.3% | 3.2%
Cc1cccc(C)c1NC(=O)Nc1cccs1 | ? | 18.4µM* | 15.4 | 2.4%[9.22 µM] | 18.4µM* | -1.4%
CC1(C(=O)NS(=O)(=O)C2CC2)CCCN(C(=O)c2ccco2)C1 (configuration not stated) | · | 11.6µM* | 15.8 | · | ? | ·
CC(=O)Nc1cc(C(=O)N2CCc3ccccc3C2)ccc1Sc1ccc(Cl)cc1 | 5.9% | ? | -11.0 | 8.5% | ? | 23.1µM*
C[C@@](Cc1ccccc1)(C(=O)O)N1C(=O)c2ccc(C(=O)O)cc2C1=O | -0.9% | · | · | · | · | ·
CCN(C(=O)Cc1ccccc1OC)c1nnc(-c2ccncc2)s1 | -3.4% | 14.6µM* | 1.8 | -3.0% | ? | 7.8%
COc1ccc(OC)c(S(=O)(=O)N2CCN(C34CC5CC(CC(C5)C3)C4)CC2)c1 | ? | 16.4µM* | -1.4 | 0.7% | ? | ?
O=c1[nH]c(CN2CCN(c3ccccc3O)CC2)nc2scc(-c3ccccc3Cl)c12 | ? | ? | -52.1* | -22.2% | ? | 20.2%
COC(=O)c1ccccc1NC(=O)CSc1nc2ccsc2c(=O)n1CCC(C)C | -4.4% | -2.0% | · | · | 1.4% | ·
O=C(O)c1cc(-n2[nH]c(=O)c3ccccc3c2=O)ccc1Cl | ? | -1.2% | 30.2 | -11.5% | -1.4% | -21.8%
CSC1=C(C#N)C(c2ccccc2)C(C(C)=O)=C(C)N1 (configuration not stated) | 2.7% | -1.9% | 10.7 | -5.4% | 1.0% | 2.1%
Cc1cc(C)nc(NC(=O)c2ccc(COc3ccccc3Cl)cc2)c1 | ? | 25.9µM* | -62.5* | 12.7% | 18.4µM* | 3.66µM*
CCC(=O)N1CCc2cc(S(=O)(=O)N3CCc4ccccc4C3)ccc21 | 4.0% | -25.7% | 15.1 | 1.6% | ? | -2.8%
CNc1cncc(-c2ccoc2)n1 | · | -24.5% | 5.5 | · | ? | ·
